Results reported in PubChem BioAssay (Tox21).
Records with an inconclusive call do not appear. Active and inactive are the calls of the source. Calls follow the shape of the dose curve; as a rule, active = well fitted cell-killing curve with a large enough effect in the repeat runs; inconclusive = weak or mixed curves, or effect the other way; inactive = no such curve, though single readings can be large or run the other way.

Test: qHTS assay to identify small molecule agonists of the estrogen receptor alpha (ER-alpha) signaling pathway in the presence of an antagonist - cell viability counter screen (AID 1259386);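 also: cells exposed to compounds for 22 h at 37 °C before the viability read; nearly all actives have a fitted effect of over 30% in size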
Details: VM7Luc4E2 viability, CellTiter-Fluor fluorescence, 22 h; series mostly up to 92.4 µM; activity change, negative = cytotoxicity: at the top concentration
Text: National Center for Advancing Translational Sciences [NCATS]
NIH Chemical Genomics Center [NCGC]
U.S. Environmental Protection Agency [EPA]
National Institutes of Environmental Health Sciences [NIEHS]
National Toxicology Program [NTP]
U.S. Food and Drug Administration [FDA]
Estrogen receptor (ER), a member of nuclear hormone receptor plays an important role in development, metabolic homeostasis and reproduction. Two subtypes of ER, ER-alpha and ER-beta, have similar expression patterns with some uniqueness in both types. Endocrine disrupting chemicals (EDCs) and their interactions with steroid hormone receptors like ER causes disruption of normal endocrine function. Therefore, it is important to understand the effect of environmental chemicals in ER signaling pathway. For identifying ER agonists, VM7Luc4E2 cell line has been used in the current assay.
VM7Luc4E2 cell line (provided by Denison MS, University of California) endogenously expresses full-length ER-alpha and is stably transfected with a plasmid containing four estrogen responsive elements (ERE) upstream of a luciferase reporter gene. This current screening for measuring luciferase reporter gene activity using VM7Luc4E2 cells against Tox21 10K library collection is a confirmation study on agonist mode screening in presence of ER-antagonist (ICI-182,780) at 10.0nM final concentration. The cytotoxicity of the compounds was tested in parallel by measuring the cell viability using CellTiter-Fluor assay system (Promega, Madison, WI) in the same wells.
Tox21 Assay Protocol Summary:
VM7Luc4E2 cells were cultured in phenol red free assay medium containing 10% charcoal stripped FBS for 5 days prior to the assay. The cells were dispensed at 4,000 cells in 4uL of assay medium per well into white wall/solid-bottom 1536-well plates (Corning Life Sciences, Corning, NY) using a Multidrop Combi (Thermo Fisher Scientific Inc., Waltham, MA) dispenser. After the assay plates were incubated at 37C and 5% CO2 for 24hr, 1uL of 10.0nM (final concentration) ICI-182,780 or assay buffer was added using two separate tips of Flying Reagent Dispenser (FRD, Aurora Discovery, San Diego, CA). Then 23nL of compounds dissolved in DMSO at 15 concentrations and positive controls or DMSO only was transferred to the assay plates by a Pintool station (Wako, San Diego, CA). The assay plates were incubated at 37C and 5% CO2 for 22hr. After 21hr incubation at 37C, 1uL/well CellTiter-Fluor reagent (Promega Corporation, Madison, WI) was added to each well using FRD and after 1hr incubation at 37C and 5% CO2, the fluorescence signal was measured on ViewLux plate reader (PerkinElmer, Shelton, CT).
% is scaled to controls: 0 for no effect and ±100 for the full control effect.

Row | Structure (SMILES) | activity change, negative = cytotoxicity | Potency
1 | COc1ccc2c(C(=O)c3ccc(Cl)cc3)c(C)n(CC(=O)O)c2c1 | -4.83% [at 42.5 µM] (inactive) | –
2 | COC[C@@H](NC(C)=O)C(=O)NCc1ccccc1 | 7.09% [at 42.5 µM] (inactive) | –
3 | C=CCC1(C(C)CC)C(=O)NC(=O)NC1=O (stereo not given) | 9.95% [at 42.5 µM] (inactive) | –
4 | Brc1c(Br)c(Br)c(Br)c(Br)c1Br | 2.08% [at 8.39 µM] (inactive) | –
5 | O=C1C2CC=CCC2C(=O)N1SC(Cl)(Cl)Cl (stereo not given) | 1.93% (inactive) | –
6 | CCNc1nc(Cl)nc(NC(C)(C)C)n1 | 10.7% (inactive) | –
7 | CC(C)c1ccc(O)cc1 | 3.1% (inactive) | –
8 | C[C@@H](N)[C@@H](O)c1ccccc1 | 0.892% [at 42.5 µM] (inactive) | –
9 | [P]#[In] | -2.45% (inactive) | –
10 | CN(C)CCN(C)C | 2.02% (inactive) | –
11 | C1CN2CCC1CC2 | 3.96% [at 42.5 µM] (inactive) | –
12 | O=C(Cl)C(Cl)(Cl)Cl | 7.81% (inactive) | –
13 | CCCCCCCCBr | 4.87% (inactive) | –
14 | CC(C)(N)Cc1ccc(Cl)cc1 | -2.06% [at 42.5 µM] (inactive) | –
15 | CCN[C@@H](C)Cc1cccc(C(F)(F)F)c1 | -1.67% [at 42.5 µM] (inactive) | –
16 | O=C(Cl)CCl | 1.81% (inactive) | –
17 | NC(=O)CS(=O)C(c1ccccc1)c1ccccc1 (stereo not given) | 0.55% [at 42.5 µM] (inactive) | –
18 | CNC(=O)O/N=C(/CSC)C(C)(C)C | 0.337% (inactive) | –
19 | CCOC(=O)Nc1cccc(OC(=O)Nc2ccccc2)c1 | -0.575% (inactive) | –
20 | CCCOc1nn(C(=O)NS(=O)(=O)c2ccccc2C(=O)OC)c(=O)n1C | 0.539% (inactive) | –

Row | Structure (SMILES) | activity change, negative = cytotoxicity | Potency
21 | Oc1ccc(Cc2ccc(O)cc2)cc1 | 2.37% (inactive) | –
22 | COc1ccc(C=O)cc1O | -6.34% (inactive) | –
23 | CCCCCCC(=O)CCCCCC/C=C/C[C@@H](O)[C@H](O)[C@@](N)(CO)C(=O)O | -0.798% [at 19 µM] (inactive) | –
24 | CON(C)C(=O)Nc1ccc(Br)cc1 | -0.649% (inactive) | –
25 | N#CC(Br)(Br)C(N)=O | -22.8% (inactive) | –
26 | CCC(C)(C#N)N=NC(C)(C#N)CC (stereo not given) | -0.791% (inactive) | –
27 | O=C(NC(=O)c1c(F)cccc1F)Nc1cc(Cl)c(F)c(Cl)c1F | 0.103% (inactive) | –
28 | ClCOCCl | 1.26% (inactive) | –
29 | N#CN=C1SCCN1Cc1ccc(Cl)nc1 | 0.618% (inactive) | –
30 | CCCCOC(C)=O | 1.84% (inactive) | –
31 | C[C@H](N)C(=O)c1ccccc1 | -8.9% (inactive) | –
32 | c1ccc2c(c1)CCNC2 | -7.07% (inactive) | –
33 | COC1=CC(=O)O[C@@H](/C=C/c2ccccc2)C1 | 1.13% (inactive) | –
34 | CCOP(=S)(OCC)Oc1ccc(Cl)cc1Cl | -1.88% (inactive) | –
35 | CCOC(=O)CC(SP(=S)(OC)OC)C(=O)OCC (stereo not given) | – | inactive
36 | C[C@]12C=CC(=O)C=C1CC[C@@H]1[C@@H]2CC[C@@]2(C)[C@H]1CC[C@]2(C)O | 4.51% [at 42.5 µM] (inactive) | –
37 | COP(=O)(OC)O/C(C)=C/C(=O)N(C)C | -0.939% (inactive) | –
38 | CCCN1CCC[C@@H]2Cc3nc(N)ncc3C[C@H]21 | 7.95% [at 42.5 µM] (inactive) | –
39 | CS(=O)(=O)Cl | 0.752% (inactive) | –
40 | O=C(O)C(Br)(Br)Br | 0.221% (inactive) | –
